Shown are actives, neighbours in structure and some others; about 0.47% of the full set was active somewhere.
UDG counterscr = Primary qHTS assay for inhibitors of Activation Induced Cytidine Deaminase (AID): UDG Counterscreen signal; Uracil-DNA glycosylase; FRET deamination/UDG coupled assay, UDG read, 4 h; Potency, µM (top dose mostly 115 µM), usual class: inhibitors; actives 0.14% (n = 91,000); note: nearly all actives have a fitted effect of over 65% in size
AID inhibitor = Primary qHTS assay for inhibitors of Activation Induced Cytidine Deaminase (AID): AID signal; AID 1347428, 2020; Potency, µM (titrated, usually from 115 µM), hits mostly inhibitors; Single-stranded DNA cytosine deaminase (Homo sapiens), Q9GZX7; AID deamination FRET fluorescence, UDG-coupled, 4 h; actives 0.32% (n = 91,000); note: nearly all actives have a fitted effect of over 25% in size
Target sequence (Q9GZX7 whole entry, looked up): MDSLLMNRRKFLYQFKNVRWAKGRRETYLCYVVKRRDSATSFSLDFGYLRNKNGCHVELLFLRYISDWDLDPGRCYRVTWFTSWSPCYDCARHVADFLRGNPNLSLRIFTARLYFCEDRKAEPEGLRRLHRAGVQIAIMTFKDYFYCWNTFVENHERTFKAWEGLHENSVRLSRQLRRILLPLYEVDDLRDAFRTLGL
Large screens that a line does not name were inactive. Calls come from the whole dose curve; as a rule, active = well fitted curve in the direction sought with a large enough effect; inconclusive = small, poorly fitted or top-dose-only effect, or another doubt; inactive = no such curve, though single readings can be large; an effect the other way counts as inactive or inconclusive.

CCCOc1ccc(C(=O)N(Cc2ccc(C(C)C)cc2)C2CCS(=O)(=O)C2)cc1 (stereo not given)	AID inhibitor inconclusive
CCCCc1nc(CN2CCN(c3cccc(F)c3C#N)CC2)no1	UDG counterscr 89.1µM, AID inhibitor inconclusive
Cc1ccc(CN(Cc2ccco2)C(=O)COc2c(C)cc(C)cc2C)cc1	AID inhibitor inconclusive
COC(=O)C1CCN(S(=O)(=O)c2cc3c4c(c2)CC(=O)N4CCC3)CC1	none
C/C=C/C=C/C(=O)NC1CCCc2ccccc21 (stereo not given)	none
Oc1ccc(Cl)cc1C=Nc1cc(C(F)(F)F)ccc1Oc1ccc(Cl)cc1	none
O=C1Cc2cc(S(=O)(=O)N3CCCCC3)cc3c2N1CCC3	UDG counterscr 89.1µM, AID inhibitor inconclusive
CCCCc1noc(CN2CCC(c3nc4cc(Cl)ccc4o3)CC2)n1	none
Cc1sc(NC(=O)c2ccsc2)c(C#N)c1C	none
Cc1ccc(CNC(=O)c2cc(-c3ccncc3)nc3ccccc23)cc1	none
CCOC(=O)c1cccc(NC(=O)c2oc3c(c2C)-c2[nH]ncc2CC3)c1	AID inhibitor inconclusive
O=C(c1cccn2c(=O)c3cc(Cl)ccc3nc12)N1CCN(c2ccccc2F)CC1	UDG counterscr 79µM
CCCCOc1ccc(C(=O)N(Cc2ccc(C(C)C)cc2)C2CCS(=O)(=O)C2)cc1 (stereo not given)	AID inhibitor 25.1µM
CC(C)(C)c1ccc(-c2nc(SCCOc3ccc(Cl)cc3)n3[nH]c(=O)cc3n2)cc1	AID inhibitor inconclusive
NNC(=O)Nc1ccccc1	none
Cc1ccc2nc(Cl)c3cc(C(=O)NCCCN(C)Cc4ccccc4)sc3c2c1	UDG counterscr 79.4µM, AID inhibitor inconclusive
COc1ccc(OC)c(-c2noc(CSc3nnc(-c4ccccc4)n3-c3ccccc3)n2)c1	none
CC(=O)N1CCc2c(sc3c2c(=O)n(Cc2ccccc2)c(=O)n3Cc2ccccc2F)C1	AID inhibitor inconclusive
COc1ccc(C2CC(=O)Nc3ccsc32)cc1OCC(N)=O (stereo not given)	none
CCn1c(SCC(=O)c2ccc(C#N)cc2)nnc1-c1ccccc1C	none
Brc1ccc2[nH]c3c(c2c1)CCCCC3	none
C=CCOc1ccc(/C=C2\N=C(SC)SC2=O)cc1	none
Cc1cccc(OCC(=O)Nc2cc(-c3nn(C)c(=O)c4ccccc34)ccc2N2CCOCC2)c1	UDG counterscr 89µM, AID inhibitor inconclusive
CN(C)CCC(OC(=O)C1(c2ccccc2)CCCC1)c1ccccc1 (stereo not given)	none
Cc1ccc(C2CCN(C(=O)c3cnn(-c4cccc(Cl)c4)c3C3CCN(C(=O)OC(C)(C)C)CC3)C2)cc1 (stereo not given)	AID inhibitor inconclusive
COc1ccc(-c2nc(SC(CC(=O)NCc3ccco3)c3ccccc3)n[nH]2)cc1 (stereo not given)	none
CCc1cccc(NC(=O)c2c(C)oc3ncnc(N4CCCCC4)c23)c1	UDG counterscr 89.1µM
Cc1nn(C(C)C)cc1N	none
O=C(Cn1nc(Cc2cccnc2)c2ccccc2c1=O)N1CCN(c2ccc(F)cc2)CC1	none
CC(=O)c1ccc(N2CCN(C(=O)C3CCN(S(=O)(=O)c4c(C)noc4/C=C/c4ccc(C)cc4)CC3)CC2)cc1	none
COc1cc(C2CC(=O)Nc3nc(N4CCCCC4)sc32)ccc1OCC(N)=O (stereo not given)	AID inhibitor 22.4µM
CCn1cc(S(=O)(=O)c2ccc(OC)cc2)c(=O)c2cc(F)c(N3CCCCCC3)cc21	none
CCc1ccc(CN(Cc2ccco2)C(=O)c2ccc(OC)cc2)cc1	AID inhibitor 39.8µM
Cc1ccc(Cl)cc1N1CCN(CCCNC(=O)c2ccc3nc(N4CCCCC4)sc3c2)CC1	AID inhibitor inconclusive
COc1ccc(S(=O)(=O)N2CCn3cccc3C2c2ccc(C)cc2)cc1C (stereo not given)	UDG counterscr 79µM
CCCC(=O)N1CC(=O)Nc2ccc(Cl)cc2C1c1ccc(F)cc1 (stereo not given)	none
Clc1ccc(N=Cc2ccc3ccccc3c2)cc1Cl	none
COc1cc(C2CC(=O)Nc3nc(-c4ccccc4)[nH]c(=O)c32)cc(OC)c1O (stereo not given)	none
O=C(O)/C(=C\c1ccc(Br)cc1)Sc1nc2ccccc2s1	none
OCCNc1nc(Nc2cccc(Cl)c2)nc2nccnc12	AID inhibitor 79.4µM
COc1cccc(CNC(=O)c2oc3c(c2C)-c2nn(Cc4cccc(Cl)c4)cc2CC3)c1	AID inhibitor inconclusive
OCCNc1nc(Nc2ccc(Br)cc2)nc2nccnc12	AID inhibitor inconclusive
COc1ccc(-n2c(=O)c3c4c(sc3n(Cc3ccccc3C)c2=O)CCCC4)c(OC)c1	AID inhibitor inconclusive
Cc1ccc(CNC(=O)C2CCCN(c3nc4ccccc4n4cccc34)C2)cc1 (stereo not given)	AID inhibitor 79µM
N#Cc1ccc(/C=C2\CSc3ccccc3C2=O)cc1	AID inhibitor inconclusive
COCCCNS(=O)(=O)c1cccc2cc(C)cnc12	none
O=C(NCc1ccc(F)cc1)C1CCCN(C(=O)c2cccc(C(F)(F)F)c2)C1 (stereo not given)	none
CCc1c(C)sc(NC(=O)/C=C/c2ccccc2)c1C#N	none
COc1cc(C#N)cc(Cl)c1OCc1ccccc1C#N	none
Cc1ccc(S(=O)(=O)Cc2ccc(C(=O)N3CCN(c4cccc(C)c4C)CC3)o2)cc1	AID inhibitor inconclusive
COc1ccccc1Nc1nn2c(=O)c3ccc(C(=O)NCCCOC(C)C)cc3nc2s1	none
Cc1ccc(-c2noc(CSc3nnc(C)n3-c3ccc(C)cc3)n2)cc1	AID inhibitor inconclusive
CC1=CC(=O)C2(CCCCC2)NC1	none
COc1ccc(OC)c(NC(=O)N2CC3CCCN3c3ccccc32)c1 (stereo not given)	UDG counterscr inconclusive, AID inhibitor 20µM
CCOc1ccc(-c2nc(CSCC(=O)N3CCN(c4cccc(C(F)(F)F)c4)CC3)c(C)o2)cc1	AID inhibitor 31.6µM
c1ccc(CCNc2nc(Nc3ccccc3)c3nccnc3n2)cc1	none
CCN(CC)CCNC(=O)c1ccc2c(=O)n3nc(Nc4ccccc4OC)sc3nc2c1	AID inhibitor 71µM
C=Cc1ccc(Cn2c(=O)n(-c3cccc(Cl)c3)c(=O)c3c4c(sc32)CN(C(C)=O)CC4)cc1	UDG counterscr 79µM, AID inhibitor inconclusive
COc1ccc(CNC(=O)C=C(C)C)cc1	none
COC(=O)c1ccc(C[N+]2(C)CCCCC2)cc1	none
CCOC(=O)c1cccc(NC(=O)c2oc3c(c2C)-c2nn(CC)cc2CC3)c1	UDG counterscr inconclusive, AID inhibitor 40µM
COc1ccc2c(c1)CCc1sc(NC(=O)c3cccc(Br)c3)nc1-2	none
CC1Cc2ccccc2N1S(=O)(=O)c1nnc(NC(=O)c2ccccc2)s1 (stereo not given)	none
CC1Cc2ccccc2N1S(=O)(=O)c1nnc(NC(=O)c2ccccc2Br)s1 (stereo not given)	AID inhibitor 45µM
COc1ccc(N(C)C(=O)c2cc3c(s2)-c2ccccc2OC3)cc1	AID inhibitor 45µM
Clc1ccccc1-c1nnc(SCc2nc(-c3ccccc3)no2)n1-c1ccccc1	UDG counterscr 79µM, AID inhibitor inconclusive
O=C(NCCc1ccccc1Cl)c1sc2ncccc2c1-n1cccc1	AID inhibitor 35.5µM

High-throughput results: PubChem, National Center for Advancing Translational Sciences (NCATS)
